Test results published in the supplement of paper PMC11732987, “Enantioselective OTUD7B fragment discovery through chemoproteomics screening and high-throughput optimisation” (Communications Chemistry, 2025).

Legend:
Experiment in all cases: log2 ratio of Biotin-Ahx-Ub-VS probe labelling (fragment/DMSO); higher = less target engagement (more negative = stronger competition), active = hit call of the paper (q ≤ 0.05, log2 ratio ≤ -1)
Conditions in all cases: compound concentration: 200 uM; treatment time: 3 h
OTUD6B = target: T1, OTUD6B (UniProt Q8N6M0)
T1 sequence (whole entry): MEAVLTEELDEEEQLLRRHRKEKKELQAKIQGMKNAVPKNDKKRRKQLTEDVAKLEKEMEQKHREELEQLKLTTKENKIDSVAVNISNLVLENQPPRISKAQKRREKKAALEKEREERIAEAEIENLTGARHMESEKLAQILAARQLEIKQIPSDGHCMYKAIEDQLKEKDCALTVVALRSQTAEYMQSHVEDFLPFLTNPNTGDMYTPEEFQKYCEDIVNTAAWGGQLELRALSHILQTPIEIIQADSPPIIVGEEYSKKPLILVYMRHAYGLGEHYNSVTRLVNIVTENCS
Method in brief: (§1)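 Fragment (200 µM) or vehicle was incubated for 3 h with triplicate HEK293T lysate samples of 495 µg, which were then treated with Biotin-Ahx-Ub-VS at 0.5 µM final for 1 h. Labelled DUBs were enriched on NeutrAvidin, digested with LysC and trypsin, and analysed by diaPASEF LC-MS/MS. Values are average log2 fragment/vehicle ratios from an unpaired t-test on global-median-normalised Spectronaut label-free quantities, using proteins with ≥2 unique peptides.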

OTUD7B = target: T2, OTUD7B (UniProt Q6GQQ9)
T2 sequence (whole entry): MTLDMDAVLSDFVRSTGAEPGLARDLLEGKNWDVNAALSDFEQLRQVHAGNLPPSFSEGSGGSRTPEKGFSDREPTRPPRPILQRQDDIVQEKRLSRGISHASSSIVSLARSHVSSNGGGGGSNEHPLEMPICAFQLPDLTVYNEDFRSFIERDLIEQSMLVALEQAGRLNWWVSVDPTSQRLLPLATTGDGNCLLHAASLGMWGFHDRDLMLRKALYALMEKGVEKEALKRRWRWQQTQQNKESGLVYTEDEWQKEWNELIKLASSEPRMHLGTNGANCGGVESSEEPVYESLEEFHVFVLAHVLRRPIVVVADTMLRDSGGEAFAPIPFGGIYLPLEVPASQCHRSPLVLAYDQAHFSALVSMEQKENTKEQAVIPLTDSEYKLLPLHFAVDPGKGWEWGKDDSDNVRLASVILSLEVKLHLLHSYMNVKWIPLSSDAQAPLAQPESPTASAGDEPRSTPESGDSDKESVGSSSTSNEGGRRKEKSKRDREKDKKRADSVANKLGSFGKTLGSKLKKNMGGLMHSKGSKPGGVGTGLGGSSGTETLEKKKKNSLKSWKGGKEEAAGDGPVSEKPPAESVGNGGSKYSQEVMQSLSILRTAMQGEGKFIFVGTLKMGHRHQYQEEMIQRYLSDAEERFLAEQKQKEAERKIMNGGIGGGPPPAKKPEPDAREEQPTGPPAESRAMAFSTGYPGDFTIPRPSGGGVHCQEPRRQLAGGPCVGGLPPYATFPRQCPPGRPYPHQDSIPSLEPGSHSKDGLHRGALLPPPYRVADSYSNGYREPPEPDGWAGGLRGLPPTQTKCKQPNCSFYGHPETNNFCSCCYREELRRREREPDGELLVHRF
Method in brief: as §1

PRPF8 = PRPF8 (UniProt Q6P2Q9)
Method in brief: as §1

PSMD7 = target: T3, PSMD7 (UniProt P51665)
T3 sequence (whole entry): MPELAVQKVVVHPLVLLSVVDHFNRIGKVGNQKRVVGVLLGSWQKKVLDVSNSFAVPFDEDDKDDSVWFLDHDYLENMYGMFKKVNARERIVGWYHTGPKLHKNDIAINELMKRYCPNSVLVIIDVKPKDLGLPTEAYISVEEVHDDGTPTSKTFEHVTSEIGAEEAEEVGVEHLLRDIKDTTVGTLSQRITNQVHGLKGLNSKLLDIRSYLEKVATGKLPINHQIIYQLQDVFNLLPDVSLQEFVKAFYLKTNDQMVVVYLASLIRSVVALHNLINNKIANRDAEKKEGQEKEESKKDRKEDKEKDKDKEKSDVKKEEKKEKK
Method in brief: as §1

UCHL1 = UCHL1 (UniProt P09936)
Chain of UCHL1 (P09936 whole entry, looked up): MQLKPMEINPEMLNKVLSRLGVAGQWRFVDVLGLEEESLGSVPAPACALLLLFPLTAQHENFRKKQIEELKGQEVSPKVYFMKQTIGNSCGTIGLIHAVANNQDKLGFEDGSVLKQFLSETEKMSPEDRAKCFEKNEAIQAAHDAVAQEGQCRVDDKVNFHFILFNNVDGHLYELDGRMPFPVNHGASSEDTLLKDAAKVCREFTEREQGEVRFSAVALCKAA
Method in brief: as §1

UCHL3 = target: T4, UCHL3 (UniProt P15374)
T4 sequence (whole entry): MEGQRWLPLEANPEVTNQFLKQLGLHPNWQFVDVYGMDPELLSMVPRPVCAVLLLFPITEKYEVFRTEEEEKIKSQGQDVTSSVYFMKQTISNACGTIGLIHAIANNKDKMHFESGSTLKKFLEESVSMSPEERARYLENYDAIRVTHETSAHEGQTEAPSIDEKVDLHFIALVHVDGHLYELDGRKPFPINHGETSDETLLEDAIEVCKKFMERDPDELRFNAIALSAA
Method in brief: as §1

UCHL5 = target: T5, UCHL5 (UniProt Q9Y5K5)
T5 sequence (whole entry): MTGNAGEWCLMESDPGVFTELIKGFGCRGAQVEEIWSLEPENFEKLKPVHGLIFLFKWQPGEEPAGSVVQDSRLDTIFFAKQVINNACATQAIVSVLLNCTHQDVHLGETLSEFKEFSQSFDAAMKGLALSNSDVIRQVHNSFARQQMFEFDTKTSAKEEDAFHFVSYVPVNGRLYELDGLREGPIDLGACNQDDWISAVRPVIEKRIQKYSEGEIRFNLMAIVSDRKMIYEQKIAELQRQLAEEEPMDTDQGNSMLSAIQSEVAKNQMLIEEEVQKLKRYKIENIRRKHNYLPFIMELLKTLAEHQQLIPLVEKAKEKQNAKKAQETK
Method in brief: as §1

USP10 = USP10 (UniProt Q14694)
Chain of USP10 (Q14694 whole entry): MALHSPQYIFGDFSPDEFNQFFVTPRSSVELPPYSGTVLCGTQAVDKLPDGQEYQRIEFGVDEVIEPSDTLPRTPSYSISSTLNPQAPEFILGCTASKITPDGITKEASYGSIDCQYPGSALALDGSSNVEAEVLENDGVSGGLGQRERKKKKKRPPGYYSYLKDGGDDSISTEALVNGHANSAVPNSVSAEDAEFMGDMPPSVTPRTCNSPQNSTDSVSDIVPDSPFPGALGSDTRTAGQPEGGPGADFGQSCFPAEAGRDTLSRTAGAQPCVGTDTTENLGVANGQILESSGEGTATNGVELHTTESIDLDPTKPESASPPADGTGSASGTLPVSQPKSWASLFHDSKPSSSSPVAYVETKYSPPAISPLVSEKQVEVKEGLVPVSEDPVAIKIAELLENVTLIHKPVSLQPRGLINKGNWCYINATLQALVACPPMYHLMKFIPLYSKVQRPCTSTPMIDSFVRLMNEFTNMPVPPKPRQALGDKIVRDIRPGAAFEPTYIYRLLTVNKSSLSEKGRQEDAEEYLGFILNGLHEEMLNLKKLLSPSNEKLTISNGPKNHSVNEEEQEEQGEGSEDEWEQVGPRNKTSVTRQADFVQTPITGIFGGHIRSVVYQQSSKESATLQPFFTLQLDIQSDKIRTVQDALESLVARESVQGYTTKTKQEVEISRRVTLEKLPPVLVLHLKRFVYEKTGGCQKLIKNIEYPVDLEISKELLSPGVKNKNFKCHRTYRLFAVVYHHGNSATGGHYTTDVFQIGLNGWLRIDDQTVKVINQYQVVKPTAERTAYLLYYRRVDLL
Method in brief: as §1

USP15 = target: T6, USP15 (UniProt Q9Y4E8)
T6 sequence (whole entry): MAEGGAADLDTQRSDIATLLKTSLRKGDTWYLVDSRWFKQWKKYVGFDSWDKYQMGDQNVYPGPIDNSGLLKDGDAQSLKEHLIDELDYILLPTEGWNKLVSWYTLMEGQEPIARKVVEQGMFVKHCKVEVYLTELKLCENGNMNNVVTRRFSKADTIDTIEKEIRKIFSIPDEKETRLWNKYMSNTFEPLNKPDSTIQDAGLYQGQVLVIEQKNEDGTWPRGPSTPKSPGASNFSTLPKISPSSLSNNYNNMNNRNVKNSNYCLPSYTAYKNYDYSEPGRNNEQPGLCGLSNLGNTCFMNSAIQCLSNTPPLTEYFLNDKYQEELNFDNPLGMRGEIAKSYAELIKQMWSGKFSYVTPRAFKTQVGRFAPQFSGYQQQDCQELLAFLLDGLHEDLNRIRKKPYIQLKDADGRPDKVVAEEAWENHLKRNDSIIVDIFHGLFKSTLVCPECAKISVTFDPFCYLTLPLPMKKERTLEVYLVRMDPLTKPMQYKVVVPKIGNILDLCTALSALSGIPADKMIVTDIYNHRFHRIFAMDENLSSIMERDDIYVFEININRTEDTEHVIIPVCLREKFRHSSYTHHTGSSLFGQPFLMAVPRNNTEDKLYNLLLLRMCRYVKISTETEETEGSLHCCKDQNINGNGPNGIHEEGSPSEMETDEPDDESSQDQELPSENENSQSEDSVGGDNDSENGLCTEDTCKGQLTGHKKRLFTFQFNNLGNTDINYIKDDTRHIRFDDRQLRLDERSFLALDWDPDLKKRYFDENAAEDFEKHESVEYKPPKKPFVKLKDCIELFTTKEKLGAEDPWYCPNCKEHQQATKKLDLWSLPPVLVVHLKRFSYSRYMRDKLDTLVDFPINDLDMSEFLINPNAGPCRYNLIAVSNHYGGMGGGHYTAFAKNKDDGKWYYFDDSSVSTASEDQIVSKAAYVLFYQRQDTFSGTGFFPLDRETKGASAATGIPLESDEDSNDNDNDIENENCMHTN
Method in brief: as §1

USP16 = USP16 (UniProt Q9Y5T5)
Chain of USP16 (Q9Y5T5 whole entry, looked up): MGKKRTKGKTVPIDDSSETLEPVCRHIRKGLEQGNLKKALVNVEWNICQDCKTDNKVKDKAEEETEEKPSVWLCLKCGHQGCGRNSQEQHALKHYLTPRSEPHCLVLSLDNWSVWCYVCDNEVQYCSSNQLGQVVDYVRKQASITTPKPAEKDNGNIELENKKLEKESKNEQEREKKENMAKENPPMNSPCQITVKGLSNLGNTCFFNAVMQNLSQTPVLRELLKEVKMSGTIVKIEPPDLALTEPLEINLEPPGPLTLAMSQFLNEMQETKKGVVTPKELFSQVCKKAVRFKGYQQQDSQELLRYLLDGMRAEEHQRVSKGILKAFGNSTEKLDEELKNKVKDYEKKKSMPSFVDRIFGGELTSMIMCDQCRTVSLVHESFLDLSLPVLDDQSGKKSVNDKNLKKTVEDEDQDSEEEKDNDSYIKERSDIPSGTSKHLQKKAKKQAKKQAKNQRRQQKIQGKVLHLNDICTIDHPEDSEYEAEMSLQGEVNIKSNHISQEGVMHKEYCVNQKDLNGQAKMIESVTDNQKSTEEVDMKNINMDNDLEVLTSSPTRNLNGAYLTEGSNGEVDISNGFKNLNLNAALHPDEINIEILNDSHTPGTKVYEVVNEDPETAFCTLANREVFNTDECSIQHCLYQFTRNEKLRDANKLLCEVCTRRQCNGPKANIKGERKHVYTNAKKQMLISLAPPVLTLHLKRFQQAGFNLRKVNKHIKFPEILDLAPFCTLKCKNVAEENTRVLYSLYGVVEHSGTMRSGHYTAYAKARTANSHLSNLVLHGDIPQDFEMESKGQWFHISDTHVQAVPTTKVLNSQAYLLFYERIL
Method in brief: as §1

Measured: log2 ratio of Biotin-Ahx-Ub-VS probe labelling

CS(=O)(=O)c1ccc(CNC(=O)CCl)cc1
inactive: OTUD6B -0.168 | OTUD7B -0.575 | PRPF8 -0.126 | PSMD7 -0.155 | UCHL3 0.301 | UCHL5 -0.165 | USP10 -0.141 | USP15 -0.268 | USP16 -0.251
active: UCHL1 -1.33
